Inconclusive results are not listed. Activity calls are given as the source filed them. How the source made its calls, unless noted: active means hit-call score of the fitted dose curve at least 0.9, where 1 is the maximum; inactive means score below 0.9.

A short description of one experiment: IUF_NPC2b_neuronal_migration_120hr: Leibniz Research Institute for Environmental Medicine (IUF) 120-hour Neural Progenitor Cell Migration Assay for Neuron Migration (NPC2b) (AID 2284300). Put shortly:
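Read-out is mean distance from sphere edge to each TUBB3-positive neuron at 120 h, expressed relative to radial glia migration distance and to DMSO baseline. Single 0.3 mm human NPC spheres differentiated on laminin under continuous compound exposure.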
Take `CC(=O)OC/N=[N+](\C)[O-]`: the result was inactive.

For the compound `CCCCOCCOP(=O)(O)OCCOCCCC`, the result was inactive.

Regarding `CC(C)O`, the call was inactive.

As for `F`, the call was inactive.

For `CC(=O)N[C@@H](CC(=O)O)C(=O)O`, the call was inactive.

With `CCCCCC=C(C)C(CC)CCO` (configuration not stated), the result was inactive.

Regarding `BrC1CC(Br)CC(Br)CC(Br)CC(Br)CC(Br)C1` (configuration not stated), the AC50 was 3.11 µM (active).

`C[C@@H]1CC[C@@H](C(C)(C)O)[C@H](O)C1`: the compound was classed as inactive.

Take `CC(C)c1nn(C(=O)NC(C)(C)C)c(=O)n1N`: the result was inactive.

Regarding `CCc1ccccc1`, the call was inactive.

Turning to `CN(C)CCCn1cc(C2=C(c3c[nH]c4ccccc34)C(=O)NC2=O)c2ccccc21`, the half-maximal activity concentration (AC50) is 16.3 µM (active).

Regarding `CCCCCC(C)(CC)C(=O)NC` (configuration not stated), the compound was classed as inactive.

`Cc1[nH]n(C)c(=O)c1C(=O)c1ccc(C(F)(F)F)cc1S(C)(=O)=O`: the compound was classed as inactive.

Regarding `CC(CNC(=S)[S-])NC(=S)[S-].[Zn+2]` (configuration not stated), the result was inactive.

For the compound `C[C@@H]1CCO[C@H]2Cn3cc(C(=O)NCc4ccc(F)cc4F)c(=O)c(O)c3C(=O)N12`, the outcome was inactive.

Another experiment is described as follows: IUF_NPC3_neuronal_differentiation_120hr: Leibniz Research Institute for Environmental Medicine (IUF) 120-hour Neuronal Differentiation Assay (NPC3) (AID 2284301). The gist of the method:
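Value is percent TUBB3-positive neurons among Hoechst-stained nuclei in the migration area, scored by trained CNN after 120 h differentiation. Primary hNPC spheres on poly-D-lysine/laminin, N2 medium, continuous dosing from day 0, half-refeed day 3; DMSO reference.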
Turning to `CC(=O)OC/N=[N+](\C)[O-]`, the compound was called inactive.

Turning to `CCCCOCCOP(=O)(O)OCCOCCCC`, the compound was called inactive.

Consider `CC(C)O`, for which the call was inactive.

Consider `F`, for which the call was inactive.

Regarding `CC(=O)N[C@@H](CC(=O)O)C(=O)O`, the outcome was inactive.

Consider `CCCCCC=C(C)C(CC)CCO` (configuration not stated), for which the outcome was inactive.

For `BrC1CC(Br)CC(Br)CC(Br)CC(Br)CC(Br)C1` (configuration not stated), the AC50 was 1.72 µM (active).

Turning to `C[C@@H]1CC[C@@H](C(C)(C)O)[C@H](O)C1`, the compound was classed as inactive.

As for `CC(C)c1nn(C(=O)NC(C)(C)C)c(=O)n1N`, the compound was classed as inactive.

`CCc1ccccc1`: the compound was classed as inactive.

Consider `CN(C)CCCn1cc(C2=C(c3c[nH]c4ccccc34)C(=O)NC2=O)c2ccccc21`, for which the AC50 is 16.2 µM (active).

`CCCCCC(C)(CC)C(=O)NC` (configuration not stated): the outcome was inactive.

For the compound `Cc1[nH]n(C)c(=O)c1C(=O)c1ccc(C(F)(F)F)cc1S(C)(=O)=O`, the compound was called inactive.

Take `CC(CNC(=S)[S-])NC(=S)[S-].[Zn+2]` (configuration not stated): the compound was classed as inactive.

As for `C[C@@H]1CCO[C@H]2Cn3cc(C(=O)NCc4ccc(F)cc4F)c(=O)c(O)c3C(=O)N12`, the compound was called inactive.

The nature of a further experiment: IUF_NPC4_neurite_length_120hr: Leibniz Research Institute for Environmental Medicine (IUF) 120-hour Neuronal Morphology Assay for Neurite Length (NPC4) (AID 2284302). Put shortly: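 Neurite length, the mean in um across TUBB3-stained neurons, is derived by skeletonization of high-content images after 120 h differentiation. Compound exposure, 7 concentrations plus solvent control, ran from plating of hNPC spheres on poly-D-lysine/laminin, with medium half-replaced on day 3.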
In the case of `CC(=O)OC/N=[N+](\C)[O-]`, the compound was classed as inactive.

Regarding `CCCCOCCOP(=O)(O)OCCOCCCC`, the outcome was inactive.

Take `CC(C)O`: the result was inactive.

On to `F`, for which the compound was called inactive.

Consider `CC(=O)N[C@@H](CC(=O)O)C(=O)O`, for which the call was inactive.

In the case of `CCCCCC=C(C)C(CC)CCO` (configuration not stated), the call was inactive.

Consider `BrC1CC(Br)CC(Br)CC(Br)CC(Br)CC(Br)C1` (configuration not stated), for which the half-maximal activity concentration (AC50) is 1.04 µM (active).

For `C[C@@H]1CC[C@@H](C(C)(C)O)[C@H](O)C1`, the result was inactive.

As for `CC(C)c1nn(C(=O)NC(C)(C)C)c(=O)n1N`, the compound was classed as inactive.

Consider `CCc1ccccc1`, for which the call was inactive.

Turning to `CN(C)CCCn1cc(C2=C(c3c[nH]c4ccccc34)C(=O)NC2=O)c2ccccc21`, the half-maximal activity concentration (AC50) was 4.06 µM (active).

`CCCCCC(C)(CC)C(=O)NC` (configuration not stated): the compound was classed as inactive.

With `Cc1[nH]n(C)c(=O)c1C(=O)c1ccc(C(F)(F)F)cc1S(C)(=O)=O`, the result was inactive.

Consider `CC(CNC(=S)[S-])NC(=S)[S-].[Zn+2]` (configuration not stated), for which the AC50 was 50 µM (active).

For the compound `C[C@@H]1CCO[C@H]2Cn3cc(C(=O)NCc4ccc(F)cc4F)c(=O)c(O)c3C(=O)N12`, the compound was classed as inactive.

The nature of another experiment: IUF_NPC5_oligodendrocyte_differentiation_120hr: Leibniz Research Institute for Environmental Medicine (IUF) 120-hour Oligodendrocyte Differentiation Assay (NPC5) (AID 2284304; active means hit-call score of the fitted dose curve at least 0.9, where 1 is the maximum;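 further: primary human fetal neural progenitor spheres plated to migrate and differentiate; share of O4-positive cells among Hoechst nuclei found by CNN image analysis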). Put shortly:
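Oligodendrocyte differentiation was scored after 120 h as the O4-positive share of Hoechst-stained nuclei across the neurosphere migration area, using a trained convolutional neural network on high-content fluorescence images. Human fetal neural progenitor spheres were dosed from day 0, normalised to DMSO.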
For `CC(=O)OC/N=[N+](\C)[O-]`, the compound was called inactive.

As to `CC(=O)N[C@@H](CC(=O)O)C(=O)O`, the call was inactive.

`CCCCCC=C(C)C(CC)CCO` (configuration not stated): the outcome was inactive.

Take `BrC1CC(Br)CC(Br)CC(Br)CC(Br)CC(Br)C1` (configuration not stated): the AC50 was 0.856 µM (active).

As for `C[C@@H]1CC[C@@H](C(C)(C)O)[C@H](O)C1`, the result was inactive.

For the compound `CCc1ccccc1`, the compound was classed as inactive.

For the compound `CN(C)CCCn1cc(C2=C(c3c[nH]c4ccccc34)C(=O)NC2=O)c2ccccc21`, the AC50 is 0.746 µM (active).

Regarding `CCCCCC(C)(CC)C(=O)NC` (configuration not stated), the outcome was inactive.

For the compound `CC(CNC(=S)[S-])NC(=S)[S-].[Zn+2]` (configuration not stated), the compound was classed as inactive.

Regarding `C[C@@H]1CCO[C@H]2Cn3cc(C(=O)NCc4ccc(F)cc4F)c(=O)c(O)c3C(=O)N12`, the result was inactive.

The nature of another experiment: IUF_NPC4_neurite_area_120hr: Leibniz Research Institute for Environmental Medicine (IUF) 120-hour Neuronal Morphology Assay for Neurite Area (NPC4) (AID 2284305; active means hit-call score of the fitted dose curve at least 0.9, where 1 is the maximum). The gist of the method:
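Neurite area (pixels, nuclei excluded) of TUBB3-positive neurons from hNPC spheres differentiating 5 days under continuous exposure at 37 C, 5% CO2. High-content imaging; loss of signal versus DMSO control across 7 concentrations.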
Turning to `CC(=O)OC/N=[N+](\C)[O-]`, the outcome was inactive.

As to `CCCCOCCOP(=O)(O)OCCOCCCC`, the compound was classed as inactive.

With `CC(C)O`, the call was inactive.

Turning to `F`, the compound was called inactive.

Regarding `CC(=O)N[C@@H](CC(=O)O)C(=O)O`, the compound was called inactive.

As for `CCCCCC=C(C)C(CC)CCO` (configuration not stated), the compound was classed as inactive.

`BrC1CC(Br)CC(Br)CC(Br)CC(Br)CC(Br)C1` (configuration not stated): the half-maximal activity concentration (AC50) was 1.06 µM (active).

With `CC(C)c1nn(C(=O)NC(C)(C)C)c(=O)n1N`, the result was inactive.

For `CN(C)CCCn1cc(C2=C(c3c[nH]c4ccccc34)C(=O)NC2=O)c2ccccc21`, the concentration at half-maximal activity (AC50) was 7.2 µM (active).

Turning to `CCCCCC(C)(CC)C(=O)NC` (configuration not stated), the outcome was inactive.

Take `Cc1[nH]n(C)c(=O)c1C(=O)c1ccc(C(F)(F)F)cc1S(C)(=O)=O`: the compound was classed as inactive.

For the compound `CC(CNC(=S)[S-])NC(=S)[S-].[Zn+2]` (configuration not stated), the half-maximal activity concentration (AC50) was 39.2 µM (active).

With `C[C@@H]1CCO[C@H]2Cn3cc(C(=O)NCc4ccc(F)cc4F)c(=O)c(O)c3C(=O)N12`, the compound was classed as inactive.

A short description of the next experiment: IUF_NPC2-5_cytotoxicity_120hr: Cytotoxicity Assessment at 120 hours in the Leibniz Research Institute for Environmental Medicine (IUF) Neural Progenitor Cell Migration and Differentiation Assay (NPC2-5) (AID 2284307; active means hit-call score of the fitted dose curve at least 0.9, where 1 is the maximum;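 on AC50: LDH released into supernatant as membrane damage marker via resorufin fluorescence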). The gist of the method: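 Sphere plating starts differentiation and exposure together at day 0. Compound solution is half-replaced on day 3. At 120 h, medium supernatant is taken for an LDH membrane-integrity read based on resazurin reduction to resorufin fluorescence.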
In the case of `CCCCOCCOP(=O)(O)OCCOCCCC`, the compound was classed as inactive.

As for `CC(C)O`, the compound was classed as inactive.

As for `F`, the result was inactive.

For the compound `CC(=O)N[C@@H](CC(=O)O)C(=O)O`, the outcome was inactive.

Turning to `CCCCCC=C(C)C(CC)CCO` (configuration not stated), the outcome was inactive.

Turning to `BrC1CC(Br)CC(Br)CC(Br)CC(Br)CC(Br)C1` (configuration not stated), the concentration at half-maximal activity (AC50) was 4.52 µM (active).

Regarding `C[C@@H]1CC[C@@H](C(C)(C)O)[C@H](O)C1`, the compound was classed as inactive.

Regarding `CC(C)c1nn(C(=O)NC(C)(C)C)c(=O)n1N`, the outcome was inactive.

As for `CCc1ccccc1`, the call was inactive.

As for `CN(C)CCCn1cc(C2=C(c3c[nH]c4ccccc34)C(=O)NC2=O)c2ccccc21`, the AC50 is 8.39 µM (active).

In the case of `CCCCCC(C)(CC)C(=O)NC` (configuration not stated), the outcome was inactive.

Consider `Cc1[nH]n(C)c(=O)c1C(=O)c1ccc(C(F)(F)F)cc1S(C)(=O)=O`, for which the outcome was inactive.

Take `CC(CNC(=S)[S-])NC(=S)[S-].[Zn+2]` (configuration not stated): the half-maximal activity concentration (AC50) was 9.92 µM (active).

On to `C[C@@H]1CCO[C@H]2Cn3cc(C(=O)NCc4ccc(F)cc4F)c(=O)c(O)c3C(=O)N12`, for which the outcome was inactive.

As usually defined, the AC50 is the midpoint of the concentration-response curve, whichever way the signal moves.

Source of the values: PubChem BioAssay (EPA / NIEHS).
